Laboratory results published in PubChem BioAssay (NCATS).
Where “and” joins values, the source holds several entries; their conditions need not be identical. Equal entries are not always repeated. Inconclusive results are not listed. Calls of active or inactive are those of the source. Calls come from the whole dose curve; as a rule, active = well fitted inhibition curve with a large enough effect; inconclusive = small, poorly fitted or top-dose-only effect; inactive = flat fitted curve, though single readings scatter. Where a SMILES comes first, the peptide text is derived from it. Bridges are numbered along the chain shown (N, C = ends). [ ]: non-standard residue; d: D form. The star is where a group is joined. X1 = CC[C@@H](C)[C@@H](N)C1=N[C@H](C(=O)*)CS1; d(aIle) = CC[C@H](C)[C@@H](N)C(=O)O; dOrn = NCCC[C@@H](N)C(=O)O

Columns and labels:
[1] = Drug repurposing screens with cells derived from glioblastoma tumor samples (AID 1345199); conditions: GBM patient neurospheres viability, ATP luminescence, 48 h; note: nearly all actives have a fitted effect of over 40% in size
Summary of the method: (§1)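 Four patient lines of CD133+ GBM neurospheres were screened at several concentrations; hits were retested in those lines plus three slower-growing GBM lines, using 48-hour treatment and ATP-based viability.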

astro = control astrocytes; experiment: as above; conditions: viability, ATP luminescence, 48 h; series mostly up to 45.9 µM
Summary of the method: as §1

[2] = at 45.9 µM (top of the series), tumour line B
[3] = at 45.9 µM (top of the series), tumour line D
[4] = at 46.1 µM (top of the series), tumour line C
[5] = at 46 µM (top of the series), tumour line A
[6] = at 20 µM (top of the series), tumour line C
% is set by controls: 0 for no effect and ±100 for the full control effect; potency is the fitted concentration of half-maximal effect.

CO/N=C(\C(=O)N[C@@H]1C(=O)N2C(C(=O)O)=C(CSc3nnnn3C)CS[C@H]12)c1csc(N)n1
inactive: activity, negative = cell killing [1, 2] -10.5% | activity, negative = cell killing [1, 3] -9.07% | activity, negative = cell killing [1, 4] -27.1%
active: Potency ([1]; tumour line A) 11.2 µM

O=P(O)(O)CP(=O)(O)O
inactive: activity, negative = cell killing [1, 2] -7.32% | activity, negative = cell killing [1, 3] -1.92% | activity, negative = cell killing [1, 5] -22% | activity, negative = cell killing [1, 4] -17.6%

CC[C@@H](C)[C@@H](N)C1=N[C@H](C(=O)N[C@@H](CC(C)C)C(=O)N[C@@H](CCC(=O)O)C(=O)N[C@@H](C(=O)N[C@@H]2CCCCNC(=O)[C@@H](CC(N)=O)NC(=O)[C@@H](CC(=O)O)NC(=O)[C@@H](Cc3cnc[nH]3)NC(=O)[C@@H](Cc3ccccc3)NC(=O)[C@@H]([C@H](C)CC)NC(=O)[C@@H](CCCN)NC2=O)[C@@H](C)CC)CS1 (X1-LE[d(aIle)][dK][dOrn][dI][dF][dH][dD][dN]; lactam 4-C)
inactive: activity, negative = cell killing [1, 6] 4.06% | activity, negative = cell killing ([1]; at 21.2 µM (top of the series), tumour line B) -2.34% | activity, negative = cell killing ([1]; at 21.2 µM (top of the series), tumour line D) -0.888% | activity, negative = cell killing ([1]; at 21.3 µM (top of the series), tumour line A) -20.3% | activity, negative = cell killing [1, 2] -12.2% | activity, negative = cell killing [1, 3] -10.9% | activity, negative = cell killing [1, 5] -25% | activity, negative = cell killing [1, 4] 23.1% | Potency (astro)

C[C@H](NCCc1ccc(O)cc1)[C@H](O)c1ccc(O)cc1
inactive: activity, negative = cell killing [1, 2] -2.5% | activity, negative = cell killing [1, 3] -20.4% | activity, negative = cell killing [1, 4] -12.8%

CC(=O)N[C@@H]([C@@H](O)[C@H](O)[C@H](O)CO)[C@@H](O)CC(=O)C(=O)O
inactive: activity, negative = cell killing [1, 2] -12% | activity, negative = cell killing [1, 3] -21.2% | activity, negative = cell killing [1, 4] -14.1%

COc1ccc2c(c1)N(C[C@H](C)CN(C)C)c1ccccc1S2
inactive: activity, negative = cell killing [1, 6] 13%
active: Potency ([1]; tumour line A) 4.47 µM | Potency ([1]; tumour line D) 12.6 µM

OC[C@H]1OC([S-])[C@H](O)[C@@H](O)[C@@H]1O.[Au+] (stereo not given in full)
inactive: activity, negative = cell killing [1, 2] -5.43% | activity, negative = cell killing [1, 3] -19.5% | activity, negative = cell killing [1, 4] -19.6%

CCc1ccc(S(=O)(=O)O)cc1
inactive: activity, negative = cell killing [1, 2] 3.64% | activity, negative = cell killing [1, 3] -9.65% | activity, negative = cell killing [1, 4] -22.1%

CC(C)(C)c1ccc2c(S(=O)(=O)O)c(C(C)(C)C)ccc2c1
inactive: activity, negative = cell killing [1, 2] 0.454% | activity, negative = cell killing [1, 3] 6.66% | activity, negative = cell killing [1, 5] -27.1% | activity, negative = cell killing [1, 4] -16.6% | activity, negative = cell killing ([1]; at 91.6 µM (top of the series), tumour line B) -24.2% | activity, negative = cell killing ([1]; at 91.6 µM (top of the series), tumour line D) -20.7% | activity, negative = cell killing ([1]; at 99.2 µM (top of the series), tumour line C) -7.16% | Potency (astro)

OC[C@@H](O)C(O)[C@H](O)CO
inactive: activity, negative = cell killing [1, 2] -10.5% | activity, negative = cell killing [1, 3] -11.3% | activity, negative = cell killing [1, 5] -25% | activity, negative = cell killing [1, 4] 11.8% | Potency (astro)

N[C@H](CC(=O)O)C(=O)O
inactive: activity, negative = cell killing [1, 2] 13.2% | activity, negative = cell killing [1, 3] 11.3% | activity, negative = cell killing [1, 5] 11.8% | activity, negative = cell killing [1, 4] -1.3% | Potency (astro)

O=C1c2c(O)cccc2[C@H]([C@@H]2O[C@H](CO)[C@@H](O)[C@H](O)[C@H]2O)c2cc(CO)cc(O)c21
inactive: activity, negative = cell killing [1, 2] -6.89% | activity, negative = cell killing [1, 3] -4.21% | activity, negative = cell killing [1, 5] -19.8% | activity, negative = cell killing [1, 4] -2.48% | Potency (astro)

CC[C@H](C)[C@@H]1NC(=O)[C@H](Cc2ccc(O)cc2)NC(=O)[C@@H](N)CSSC[C@@H](C(=O)N2CCC[C@H]2C(=O)N[C@@H](CC(C)C)C(=O)NCC(N)=O)NC(=O)[C@H](CC(N)=O)NC(=O)[C@H](CCC(N)=O)NC1=O
inactive: activity, negative = cell killing [1, 2] -4.51% | activity, negative = cell killing [1, 3] -1.96% | activity, negative = cell killing [1, 5] -11.4% | activity, negative = cell killing [1, 4] -6.16% | Potency (astro)

Cn1c(O)c(N=NC(N)=S)c2ccccc21
inactive: activity, negative = cell killing [1, 2] -22.4% | activity, negative = cell killing [1, 3] -18.5% | activity, negative = cell killing [1, 4] -19.8% | Potency (astro)
active: Potency ([1]; tumour line A) 31.6 µM

COc1cc2c(cc1OC)[C@@H](Cc1cc(OC)c(OC)c(OC)c1)[N+](C)(CCCOC(=O)CC/C=C/CCC(=O)OCCC[N+]1(C)CCc3cc(OC)c(OC)cc3[C@H]1Cc1cc(OC)c(OC)c(OC)c1)CC2 (stereo not given in full)
inactive: activity, negative = cell killing [1, 2] -17.7% and -2.67% | activity, negative = cell killing [1, 3] -12.5% and -11.6% | activity, negative = cell killing [1, 5] -22.5% | activity, negative = cell killing [1, 4] -14.7% and -8.1% | Potency (astro)

C=CC[C@@H]1/C=C(\C)C[C@H](C)C[C@H](OC)[C@H]2O[C@@](O)(C(=O)C(=O)N3CCCC[C@H]3C(=O)O[C@H](/C(C)=C/[C@@H]3CC[C@@H](O)[C@H](OC)C3)[C@H](C)[C@@H](O)CC1=O)[C@H](C)C[C@@H]2OC
active: Potency ([1]; tumour line A) 7.94 µM
inactive: activity, negative = cell killing [1, 2] -12.2% | activity, negative = cell killing [1, 3] -18.8% | activity, negative = cell killing [1, 4] -16.1% | Potency (astro)

C[C@@H]1O[C@@H](OC[C@H]2O[C@@H](Oc3c(-c4ccc(OCCO)c(OCCO)c4)oc4cc(OCCO)cc(O)c4c3=O)[C@H](O)[C@@H](O)[C@@H]2O)[C@H](O)[C@H](O)[C@H]1O
inactive: activity, negative = cell killing [1, 2] -5.23% | activity, negative = cell killing [1, 3] -14.3% | activity, negative = cell killing [1, 5] -13.8% | activity, negative = cell killing [1, 4] -13.8% | Potency (astro)
